# Assay outcomes as filed in PubChem.
# TDP1 cell CPT – DT40-hTDP1 cell growth loss with CPT; 420,000 tested, 12% active; chicken DT40 Tdp1-/-;hTDP1 cells + 20 nM CPT, ATP luminescence, 48 h; Potency, µM (doses to about 46.2 µM), for inactives: at the top dose activity change, negative = growth inhibition, most hits filed as inhibitors; AID 686979; also: potency is read from the fitted curve at half-maximal effect; nearly all actives have a fitted effect of over 55% in size
#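 Chicken DT40 Tdp1-/- cells complemented with human TDP1, 400 cells/well, exposed to compounds plus 20 nM camptothecin for at least 48 h at 37 C; viability read as ATP content by CellTiter-Glo luminescence.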
# TDP1 cell noCPT – qHTS for Inhibitors of human tyrosyl-DNA phosphodiesterase 1 (TDP1): qHTS in cells in absence of CPT; 420,000 tested, 15% active; AID 686978, 2013; Potency, µM (titrated, usually from 46.2 µM), for the others: top-dose activity change, negative = growth inhibition, hits mostly inhibitors; DT40 Tdp1-/- hTDP1 cells, no CPT, ATP luminescence, 48 h; also: potency is read from the fitted curve at half-maximal effect; nearly all actives have a fitted effect of over 55% in size
#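 Seeded 400 DT40-hTDP1 cells/well (vehicle DMSO, no 20 nM CPT); pinned compounds; ≥48 hr at 37 °C; CellTiter-Glo luminescence as viability measure.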
# uPA surface inh – cell surface uPA generation inhibition; cell surface uPA generation assay, qHTS; 330,000 tested, 0.31% active; Potency, µM (highest dose often 38.3 µM), for the others: at the top dose activity change, negative = inhibition, most hits filed as inhibitors; active = well fitted inhibition curve with a large enough effect; inconclusive = small, poorly fitted or top-dose-only effect; inactive = no such curve, though single readings can be large or run the other way; tested in mouse RAW 264.7 cells; also: potency is read from the fitted curve at half-maximal effect; nearly all actives have a fitted effect of over 55% in size
# HT1080NT lethal – kills 2HG-producing HT-1080-NT fibrosarcoma cells; HT-1080-NT fibrosarcoma viability, CellTiter-Glo ATP luminescence, 48 h; Potency, µM (titrated, usually from 46.1 µM), for inactives: at the top dose activity, negative = less viability, hits mostly cytotoxic; 360,000 tested, 1.6% active; AID 686970;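 also: NT is the 2HG producing partner of a matched IDH1 knockdown line; potency is read from the fitted curve at half-maximal effect; 0% = DMSO-treated cells and -100% = media-only wells without cells; nearly all actives have a fitted effect of over 55% in size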
#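 Compounds were tested in concentration-response format on HT-1080-NT cells for 48 hours at 37 degrees C. Cell viability came from CellTiter-Glo luminescence; curves were classified by r2, response magnitude and activity.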
# HT1080 IDH1KD tx – HT-1080 IDH1 knockdown cell toxicity (counter line). HT-1080 IDH1 knockdown viability, ATP luminescence, 48 h. Potency, µM (doses to about 46.1 µM), for the others: top-dose activity, negative = toxicity, actives largely listed as cytotoxic. 360,000 tested, 2% active. AID 686971;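 also: potency is read from the fitted curve at half-maximal effect; 0% = DMSO wells and -100% = cell-free medium wells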
#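 Viability of IDH1-knockdown HT-1080 fibrosarcoma cells was assessed by CellTiter-Glo after 48 h at 37 °C with titrated compound; concentration-effect curves were classified by fit quality and response size.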
# IL1B secr inh – inhibitors of inflammasome signaling (IL-1 beta secretion). 360,000 tested, 4.7% active. THP-1 LPS/ATP IL-1B secretion, AlphaLISA, 16 h; active compounds read low. activity change, % at 57.5 µM; in the data active = activity change below about -50%; inconclusive = mostly about -30% to -49%
#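 Secreted IL-1B measured by AlphaLISA bead assay after 16 h compound exposure of THP-1 cells; compounds (final up to 57.5 uM) added 1 h before LPS (250 ng/mL) and ATP (1.25 mM) stimulation; lower signal means less secretion.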
# * hit, by the source's call; i = inactive; ? = inconclusive; . = no result given; [ ] = remark or other dose. This is a sample that favours compounds with a hit; in the whole collection about 19% have one here. Unless noted, calls follow the shape of the dose curve; as a rule, active = well fitted curve in the direction sought with a large enough effect; inconclusive = small, poorly fitted or top-dose-only effect, or another doubt; inactive = no such curve, though single readings can be large; an effect the other way counts as inactive or inconclusive. Unless noted, % is scaled to controls: 0 for no effect and ±100 for the full control effect.
SMILES,TDP1 cell CPT,TDP1 cell noCPT,uPA surface inh,HT1080NT lethal,HT1080 IDH1KD tx,IL1B secr inh
O=C(Nc1ccc(Br)cc1)c1cc(S(=O)(=O)N2CCc3ccccc32)ccc1F,15µM*,15µM*,.,.,.,.
COc1ccc(-c2cc(C(F)(F)F)nc(NCc3ccccc3)n2)cc1OC,?,21µM*,.,.,.,.
Cc1c(C(=O)OC2CCC(C)CC2)[nH]c2c1C(=O)CC(c1ccc(F)cc1)C2 (stereo not drawn),?,18µM*,.,.,.,.
O=C1C(NS(=O)(=O)c2cccs2)=C(N2CCN(c3cccc(Cl)c3)CC2)C(=O)c2ccccc21,21µM*,23µM*,8%,0%,3%,-13
Cc1cccc(OCc2nc(-c3ccccn3)n[nH]2)c1,21µM*,15µM*,-11%,-11%,-3%,13
O=C(c1ccc(Cl)cc1)N1CCN(S(=O)(=O)/C=C/c2ccccc2)CC1,?,21µM*,-5%,-3%[9.24 µM],-2%,?
COc1cc(C(=O)NCCCNc2nc3cc(C)cc(C)c3cc2C#N)cc(OC)c1OC,?,?,-1%,3%,0%,-9
Cc1ccc2cc(C#N)c(N3CCCN(S(=O)(=O)c4ccc(F)cc4)CC3)nc2c1,?,15µM*,4%,8%,10%[9.24 µM],-13
CCN(CC(=O)Nc1ccc2c(c1)OCCO2)C(=O)/C=C/c1cccc(C(F)(F)F)c1,1%,-4%,11%,2%,14%,9
C=CCNC(=O)N1CCCC(C(=O)c2cccc(OC(C)C)c2)C1 (stereo not drawn),?,?,-3%,2%,-6%,17
O=C1CCc2ccc(OCCCCN3CCN(c4cccc(Cl)c4Cl)CC3)cc2N1,16µM*,15µM*,2%,25%,3%,20
CC(C)CCN1CCN(Cc2cccc(C(F)(F)F)c2)CC1CCO (stereo not drawn),?,?,9%,10%,-2%,4
Cc1nc2cc(-c3ccccc3)nn2c(C)c1CCC(=O)Nc1ccc(F)cc1F,10µM*,12µM*,.,.,.,.
COc1ccc(NC(=O)N2CCN(c3cccc(C(F)(F)F)c3)CC2)cc1OC,?,12µM*,0%,-1%,-4%,0
CCOc1ccc(N=C2NC(=O)CS2)cc1,-10%,9%,-13%,-2%,0%,0
COc1ccc(CC(=O)NCCS(=O)(=O)N2CCN(c3ccccc3OC)CC2)cc1,29µM*,?,-1%,-12%,-11%,1
CC(C)c1ccc(NC(=O)Nc2cnccn2)cc1,12µM*,7.3µM*,-18%,?,15µM*,14
Cc1cc(NS(=O)(=O)c2ccc(NC(=O)C(C)Oc3cc(C)c(Cl)c(C)c3)cc2)no1 (stereo not drawn),2%,-16%,-1%,1%,0%,i
COc1ccccc1NC(=O)CN1CCC(n2c(C)nc3cc(F)ccc32)CC1,?,23µM*,9%,-10%,-4%,14
COc1ccc(C)cc1COC(=O)c1[nH]c(C)c(C(C)=O)c1C,21µM*,16µM*,-5%,-1%,-19%,35
CC(=O)N1c2ccc(S(=O)(=O)NCC3CCC(C(=O)N4CC(C)CC(C)C4)CC3)cc2CC1C (stereo not drawn),16µM*,13µM*,-19%,-16%,0%,31
Cc1ccc(/C=C2/Sc3ccc(C(=O)NCCN4CCOCC4)cc3NC2=O)cc1,-23%,?,26%,1%,-2%,-3
O=C(CCCN1C(=O)S/C(=C/C=C/c2ccccc2)C1=O)Nc1ccc(C(=O)O)cc1,-14%,20%,-8%,-18%,-13%,-9
COc1ccccc1NC(=O)NCCCCc1ccccc1,-21%,-2%,-2%,-6%,2%,-6
